# Experimental data: PubChem BioAssay (EPA / NIEHS)
# Results filed as inconclusive are left out. The source made the active and inactive calls. The calls were made as follows: active = hit-call score of the fitted dose curve at least 0.9, where 1 is the maximum; inconclusive = response in the unintended direction; inactive = score below 0.9.
# Molecular target: human Vitamin D Receptor (VDR), VDR (gene 7421) (UniProt P11473)
# Assay: ATG_VDR_TRANS: Attagene TRANS-FACTORIAL HepG2 Assay for human Vitamin D Receptor (VDR) (AID 2283022)
# In short: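 HepG2 cells were transiently transfected with GAL4-UAS reporter units and a chimeric VDR-Gal4 construct, then dosed for 24 hours. Reporter mRNA was quantified by RT-PCR, fluorescent labeling, HpaI digestion and capillary electrophoresis; gain of signal analysed vs DMSO.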
# Chain of human Vitamin D Receptor (VDR), VDR (gene 7421) (P11473 whole entry, looked up): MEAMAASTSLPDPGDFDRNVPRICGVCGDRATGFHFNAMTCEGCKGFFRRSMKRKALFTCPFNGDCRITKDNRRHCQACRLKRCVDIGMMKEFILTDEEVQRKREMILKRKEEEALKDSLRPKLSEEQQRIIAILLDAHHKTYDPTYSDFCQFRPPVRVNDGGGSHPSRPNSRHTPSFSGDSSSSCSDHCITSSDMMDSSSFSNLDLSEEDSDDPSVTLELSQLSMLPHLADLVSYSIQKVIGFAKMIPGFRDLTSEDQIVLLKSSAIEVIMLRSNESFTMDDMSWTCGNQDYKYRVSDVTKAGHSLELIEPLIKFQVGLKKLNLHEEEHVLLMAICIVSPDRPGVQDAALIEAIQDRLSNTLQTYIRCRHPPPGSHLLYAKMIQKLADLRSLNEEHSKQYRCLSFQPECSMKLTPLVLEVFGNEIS
row,Structure (SMILES),outcome
1,CS(=O)(=O)c1ccc(C(=O)C2C(=O)CCCC2=O)c(Cl)c1COCC(F)(F)F,inactive
2,O=C(O)CC(O)(CC(=O)O)C(=O)O,inactive
3,O=C(NC(=O)c1c(F)cccc1F)Nc1cc(Cl)c(OC(F)(F)C(F)C(F)(F)F)cc1Cl (stereo not given),inactive
4,O=S1OC[C@@H]2[C@H](CO1)[C@]1(Cl)C(Cl)=C(Cl)[C@@]2(Cl)C1(Cl)Cl (stereo not given in full),inactive
5,C=CC(=O)[O][Sn]([CH2]CCC)([CH2]CCC)[CH2]CCC,inactive
6,CN(C1CCCCC1)C1CCCCC1,inactive
7,C=CCN=C=S,inactive
8,c1ccc2c(c1)Oc1ccccc1O2,inactive
9,Cc1cc(SCc2sc(-c3ccc(C(F)(F)F)c(F)c3)nc2C)ccc1OCC(=O)O,inactive
10,c1csc(-c2ccc(-c3cccs3)s2)c1,inactive
11,CCCSP(=S)(OCC)Oc1ccc(SC)cc1 (stereo not given),inactive
12,CC1CC(=O)O1 (stereo not given),inactive
13,BrCC(Br)c1ccccc1 (stereo not given),inactive
14,C=C(C)[C@@H]1CC=C(C=O)CC1,inactive
15,O=C(Nc1ccc(Br)cc1)c1cc(Br)cc(Br)c1O,inactive
16,CC(C)(C)c1ccc(CCOc2ncnc3ccccc23)cc1,inactive
17,CC(C)(C1CCC(O)CC1)C1CCC(O)CC1 (stereo not given),inactive
18,C=CC(F)(C(F)(F)F)C(F)(F)C(F)(F)F (stereo not given),inactive

row,Structure (SMILES),outcome
1,C=C(C)C(=O)OCC(CC)CCCC (stereo not given),inactive
2,Cc1cc(-c2cc(C)c(N)c(C)c2)cc(C)c1N,inactive
3,C=CCCl,inactive
4,CC(C)[C@@H](Nc1ccc(C(F)(F)F)cc1Cl)C(=O)OC(C#N)c1cccc(Oc2ccccc2)c1 (stereo not given in full),inactive
5,CN(C)CCN(C)C,inactive
6,CCCSP(=S)(OCC)Oc1ccc(Cl)cc1Cl (stereo not given),inactive
7,CC(C)CC(C)(c1ccc(O)cc1)c1ccc(O)cc1,inactive
8,O=NN1CCOCC1,inactive
9,NNCCO,inactive
10,CC(c1ccccc1)(c1ccc(O)cc1)c1ccc(O)cc1,inactive
11,O=C/C(Cl)=C(/Cl)C(=O)O,inactive
12,O=C=Nc1ccc(Cl)cc1,inactive
13,Cc1cc(Cl)ccc1OCCCC(=O)O,inactive
14,C=CCOC(F)(C(F)(F)F)C(F)(F)F,inactive
15,O=[N+]([O-])c1c2ccccc2cc2ccccc12,inactive
16,O=C(CBr)c1ccc(O)cc1,inactive
17,CCCCCCCCBr,inactive
